# Source: PubChem BioAssay (National Center for Advancing Translational Sciences (NCATS))
# Pf growth 48h: P. falciparum growth inhibition at 48 hours (one generation). P. falciparum luciferase growth in erythrocytes, 48 h. Potency, µM (titrated, usually from 28.7 µM), inactives show at the top dose activity change, negative = inhibition, most hits filed as inhibitors. 310,000 tested, 5.9% active. AID 504832
#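 Compounds are pin-transferred into medium, infected erythrocytes (2% hematocrit, 0.1% parasitemia final) are added, and plates sit one parasite generation at 37 C in 5% CO2. Detection reagent is then added and luminescence measured.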
# AmpC inh detg: inhibitors of E. coli AmpC beta-lactamase with detergent; AmpC hydrolysis of nitrocefin, absorbance 480 nm, 0.01% Triton; 370,000 tested, 0.041% active; P00811; AID 485294; Potency, µM (highest dose often 114 µM), without a hit: at the highest dose activity change, negative = inhibition, most hits filed as inhibitors;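 also: 0% = no-compound wells and -100% = no-enzyme wells; nearly all actives have a fitted effect of over 25% in size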
# Target sequence (P00811 whole entry, looked up): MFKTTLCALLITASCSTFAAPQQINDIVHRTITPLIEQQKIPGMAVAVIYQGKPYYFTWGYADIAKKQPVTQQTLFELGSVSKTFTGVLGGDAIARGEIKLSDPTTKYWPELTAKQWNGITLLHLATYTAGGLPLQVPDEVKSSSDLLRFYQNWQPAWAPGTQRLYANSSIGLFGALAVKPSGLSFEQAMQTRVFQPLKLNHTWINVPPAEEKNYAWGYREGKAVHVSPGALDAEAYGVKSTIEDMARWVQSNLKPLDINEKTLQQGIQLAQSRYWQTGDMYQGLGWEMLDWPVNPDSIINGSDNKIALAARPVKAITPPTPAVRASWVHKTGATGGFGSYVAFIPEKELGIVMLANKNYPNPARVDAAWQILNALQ
#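 20 mM phosphate pH 7.0 + 0.01% (detergent screen) or 0.0001% Triton X-100; 5.3 nM AmpC reagent; cpd preinc 15 min RT; nitrocefin (800 uM stock) to start; A480 q20 s × 4 min; Activity was normalised to no-enzyme and no-compound control wells.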
# AMA1-RON2 inh: AMA1-RON2 (P. falciparum) interaction inhibition. AlphaScreen AMA1-biotinylated RON2 peptide binding. Potency, µM (top dose mostly 58.2 µM), for inactives: at the top dose activity change, negative = inhibition, most hits filed as inhibitors. 360,000 tested, 0.2% active;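 also: 0% = vehicle wells and -100% = peptide control; nearly all actives have a fitted effect of over 45% in size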
#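 AMA1 (3D7) with his tag at 25 nM final met compounds first, then biotinylated RON2 peptide at 25 nM; detection used donor plus acceptor beads, 10 µg/mL apiece, read by AlphaScreen after 30 min at room temperature.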
# Pf growth 96h: P. falciparum growth inhibition at 96 hours. 320,000 tested, 6.9% active. AID 504834. Potency, µM (highest dose often 28.7 µM), for inactives: top-dose activity change, negative = inhibition, actives largely listed as inhibitors. P. falciparum luciferase reporter growth, 96 h
#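 Delayed-death screen, second-generation endpoint: infected erythrocytes, 2% hematocrit, 0.05% parasitemia final; 96 hours at 37 C, 5% CO2; luciferase detection reagent; luminescence decrease equals reduced growth.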
# HCV inh: inhibitors of hepatitis C virus infection. Potency, µM (series often up to 41.8 µM), inactives show at the highest dose activity change, negative = inhibition, actives largely listed as inhibitors. 340,000 tested, 3.4% active. AID 651820. Huh7.5.1 HCVcc-Cre infection, luciferase reporter, 44 h
#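 Infectious HCVcc-Cre (~0.5 moi) was added to cells just after compound, with cells seeded 4 h earlier at 1,000 per well. Luciferase activity after 44 h culture reported infection; substrate was incubated 15 min at room temperature before reading.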
# AmpC no deterg: AmpC beta-lactamase inhibition without detergent; P00811; AmpC nitrocefin hydrolysis, absorbance 480 nm, 0.0001% Triton; Potency, µM (titrated, usually from 57.1 µM), for inactives: at the top dose activity change, negative = inhibition, most hits filed as inhibitors; 330,000 tested, 0.52% active;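 also: plate controls were no compound for no effect and no enzyme for full effect; nearly all actives have a fitted effect of over 20% in size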
#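 AmpC (5.3 nM in the dispensed reagent) in 20 mM phosphate pH 7.0 with 0.01% (detergent screen) or 0.0001% Triton X-100 was preincubated with compounds for 15 min at room temperature. Nitrocefin was then added from an 800 uM solution, and hydrolysis was followed at 480 nm.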
# Numbers without * were called inactive; ? = inconclusive; . = no result given; [ ] = dose if it differs, or a comment. Shown are actives, neighbours in structure and some others; about 11% of the full set was active somewhere. Calls follow the shape of the dose curve; as a rule, active = well fitted curve in the direction sought with a large enough effect; inconclusive = small, poorly fitted or top-dose-only effect, or another doubt; inactive = no such curve, though single readings can be large; an effect the other way counts as inactive or inconclusive. Unless noted, % is scaled to controls: 0 for no effect and ±100 for the full control effect; potency is read from the fitted curve at half-maximal effect.
SMILES,Pf growth 48h,AmpC inh detg,AMA1-RON2 inh,Pf growth 96h,HCV inh,AmpC no deterg
CN(C)c1ccc(CN2CCc3nc(N4CCN(c5ccccn5)CC4)ncc3C2)cc1,.,-3%,.,.,.,.
CCOc1ccc(NC(=O)CN(C)C(=O)CCC2CCCCC2)cc1OCC,?,2%,-1%,15µM*,-8%,94%
COc1ccc(C(=O)C(C)(C)NO)cc1,?,?,-20%,155%,8%,-2%
CC1CC(C)CN(C(=O)CNC(=O)c2sc3ccccc3c2Cl)C1 (stereo not drawn),?,?,15%,-83%,8.9µM*,-3%
Brc1ccc2[nH]c3c(c2c1)CCC3,5%,10%,?,6%,?,-56%
COc1ccc(S(=O)(=O)N2CCN(C(=O)Cc3cccs3)CC2)cc1,5%,-1%,4%,-9%,3%,-35%
CC1CCCCN1CCCNC(=O)c1sc2ncccc2c1-n1cccc1 (stereo not drawn),.,12%,.,.,.,.
[O-][n+]1c2ccccc2cc2ccccc21,2.6µM*,?,-5%,7.4µM*,?,-19%
Cc1ccc(-c2csc(N3CCN(CCCn4c(C(F)(F)F)nc5ccccc54)CC3)n2)cc1,?,-8%,-17%,?,5%,1%
CCOc1cc(/C=C2\SC(=N)N(c3nccs3)C2=O)ccc1OCCN1CCOCC1,?,?,72%,4.1µM*,-11%,227%
COc1cc(OC)c2c(-c3ccccc3)cc(=O)oc2c1C(CCN1CCCC1)c1ccc2c(c1)OCO2 (stereo not drawn),?,-6%,0%,8.3µM*,44%[8.37 µM],185%
CCCCN(CC)c1nc(-c2ccccc2F)nc2ccccc12,.,9%,.,.,.,.
COc1ccc2c(c1)CCc1c(C(=O)Nc3c(C)nn(Cc4ccc(Cl)c(Cl)c4)c3C)noc1-2,.,-2%,.,.,.,.
COc1ccc(CN2CCC(C(=O)Nc3ccc(Oc4cccnc4)cc3)CC2)cc1,12µM*,2%,20%,-10%,?,0%
CN(C)CCCN(C(=O)c1ccc(C(=O)c2ccccc2)cc1)c1nc2cc3c(cc2s1)OCO3,12µM*,2%,-19%,-20%,14µM*,272%
CCOC(=O)c1sc(NC(=O)C(C)Sc2nc(-c3ccccc3)cc(C(F)(F)F)n2)c(C(=O)OC)c1C (stereo not drawn),.,-11%,.,.,.,.
CCCS(=O)(=O)n1nc(-c2ccc(OC)cc2)cc1N,.,?,0%,10µM*,-7%,-20%
COC(=O)c1c(Oc2ccc(OC)cc2)nnc(-c2ccccc2)c1-c1ccccc1,.,-9%,.,.,.,.
CC(=O)c1ccc(N2CCN(C(=S)Nc3cc(C)ccc3C)CC2)cc1,10µM*,-1%,7%[11.6 µM],?,5%,-27%
Clc1ccc(OCc2nc(-c3ccncc3)no2)c(Cl)c1,-58%,3%,8%,10µM*,?,30%
CCOc1cc(C=C(C(=O)OC)C(=O)OC)ccc1OCc1ccc([N+](=O)[O-])cc1,?,-1%,16%,-3%,7.9µM*,?
CCn1ccnc1CN1CCCCC1C(=O)Nc1ccc(Oc2cccnc2)cc1 (stereo not drawn),?,?,15%,19%,?,53%
CCOCCOc1cccc(C(=O)NC(C)c2ccc3ccccc3c2)c1 (stereo not drawn),-12%,?,6%,?,-12%,20%
CCOc1ccc(NC(=O)Cn2c(=O)n(CCCCCC(=O)NCc3ccccc3)c(=O)c3sccc32)cc1,.,-1%,.,.,.,.
COCCN(Cc1nc2ccccc2c(=O)[nH]1)C(=O)c1cccc(S(=O)(=O)N2CCCC2)c1,?,1%,17%,-29%,13%,-11%
